Experimental data as given in PubChem BioAssay AID1745847 (National Center for Advancing Translational Sciences (NCATS), 2022).
The whole screen tested about 2,100 compounds, of which about 670 (32%) were called active. Roughly 50% stayed inconclusive and do not appear here. The list shows a part of the results. A number with no mark means an inactive call. Calls follow the shape of the dose curve; as a rule, active = well fitted inhibition curve with a large enough effect; inconclusive = small, poorly fitted or top-dose-only effect; inactive = no such curve, though single readings can be large or run the other way.

test: CMV-Luciferase Counterscreen for Inhibitors of ATXN expression; conditions: HEK-293 CMV-luciferase reporter, luminescence, 24 h; series mostly up to 57.5 µM; activity change, negative = inhibition: at the top concentration; also: nearly all actives have a fitted effect of over 55% in size
% is scaled to controls: 0 for no effect and ±100 for the full control effect; potency is read from the fitted curve at half-maximal effect.

SMILES	Potency	activity change, negative = inhibition
Cc1ccc(-c2noc(CCCC(=O)NC3CCCC3)n2)cc1	7.08 µM (active)	–
COc1ccc(C(CCNC(C)c2ccccc2)c2ccc(F)cc2)cc1 (configuration not stated)	–	-22.5%
Nc1nc(NCCCN2CCOCC2)nc(Nc2cccc(Cl)c2)c1[N+](=O)[O-]	–	-21.5% [at 11.4 µM]
O=c1cnnc(N/N=C/c2ccccn2)[nH]1	1.41 µM (active)	–
Cc1ccc(/C=N/NC(=O)C2=NNC(c3ccccc3)(c3ccccc3)C2)c(O)c1	3.16 µM (active)	–
CC(C)C[C@H](NC(=O)c1[nH]cnc1C(=O)Nc1ccc(CNC(=O)OC(C)(C)C)cc1)C(=O)OCc1ccccc1	–	-24.4% [at 11.4 µM]
NS(=O)(=O)c1ccc(CCNC(=O)COC(=O)/C=C/c2cc(Br)ccc2F)cc1	–	-4.52% [at 11.4 µM]
CC(=O)NC(c1cccs1)c1cc([N+](=O)[O-])c2cccnc2c1O (configuration not stated)	10 µM (active)	–
O=c1c(Cc2ccccc2)c(O)nc2n1CCS2	–	-22.8%
N#CCc1nc2ccccc2c(=O)[nH]1	–	-6.07%
Cc1ccc2nc(-c3ccccc3)nn2c1	2 µM (active)	–
O=C(c1ccoc1)N1CCN(c2cc(-c3cccnc3)nc3cc(-c4cccc(Cl)c4)nn23)CC1	28.2 µM (active)	–
Fc1ccc2[nH]c3c(N4CCSCC4)ncnc3c2c1	3.16 µM (active)	–
Cc1cc2nc(-c3nnnn3Cc3ccccc3)c(=O)[nH]c2cc1C	–	-9.85% [at 11.4 µM]
COc1ccc(Cc2[nH]n3c(=O)cc(C(C)C)nc3c2-c2ccccc2)cc1	8.91 µM (active)	–
CCN(CC)CCNc1ccc(CO)c2sc3ccccc3c(=O)c12	17.8 µM (active)	–
CC(NC1=CC(=O)c2cccnc2C1=O)C(O)c1ccccc1 (configuration not stated)	15.8 µM (active)	–
Cc1c(Cl)cccc1NC(=O)N1CCCN(c2nc(-c3ccccc3)ns2)CC1	10 µM (active)	–
Cc1cnc(NC(=O)CCCc2nc3ccccc3s2)s1	–	91.3%

SMILES	Potency	activity change, negative = inhibition
Cc1ccc(N=Nc2ccc(O)c3ncccc23)cc1	3.55 µM (active)	–
O=C(Nc1nccs1)c1cccc(N2C(=O)c3cccc4c([N+](=O)[O-])ccc(c34)C2=O)c1	–	-20%
CN[C@H]1C[C@H]2c3[nH]c4ccc(-c5ccc(OC)cc5)cc4c3CCN2C(=O)[C@H]1[C@H](C)O	3.55 µM (active)	–
Cc1cccc(OCC(=O)NCC(=O)N/N=C/c2cc(Br)cc(Br)c2O)c1	5.01 µM (active)	–
CCCc1cnc(NCCNCC(O)COc2ccc(Cl)c(Cl)c2)nc1 (configuration not stated)	31.6 µM (active)	–
COc1ccc(OCc2cccc(C(=O)Nn3cc([N+](=O)[O-])cn3)c2)cc1	0.398 µM (active)	–
Cc1ccc(C(=O)N/C(=C\c2ccc(-c3ccc(Cl)cc3)o2)C(=O)NCCCN(C)C)cc1	–	-11.4%
Cc1ccc(S(=O)(=O)c2cc3cc(Br)ccc3oc2=O)cc1	–	-15.7%
CN(C)CCNC(=O)c1cccc(-c2cnc3c(NC=O)cc(/C=C/c4ccccc4)cn23)c1	–	45.6%
OC(c1ccccc1)(c1nc(-c2cc3ccccc3o2)cs1)C(F)(F)F (configuration not stated)	–	31.2%
COc1cc2[nH]c(=O)n(CCCCCC(=O)N3CC=C(c4ccccc4)CC3)c(=O)c2cc1OC	3.16 µM (active)	–
CCCC(=O)Nc1ccc2nc(SCC(=O)N3CCCC3)sc2c1	–	-8.01%
O=C(C1CC(=O)N(c2ccc3c(c2)OCCO3)C1)N1CCN(c2ccccc2)CC1 (configuration not stated)	–	-8.65% [at 11.4 µM]
CCOc1cc([C@@H]2C[C@H]3CN(c4ccccc4)C(=O)[C@]34CCCN24)ccc1OC	–	4.3%
N#CC1=C(N)N2C(=C(C#N)C1c1cccc(Br)c1)Nc1ccccc12 (configuration not stated)	3.55 µM (active)	–
COc1cccc(CC2(CO)CCCN(Cc3[nH]c4ccc(C)cc4c3C)C2)c1 (configuration not stated)	–	-14.8%
OC[C@@H]1CN(Cc2ccc(-c3ccccc3)cc2)C[C@H](n2cnc3c(NC4CCC4)ncnc32)O1	10 µM (active)	–
CCC1(O)C(=O)OCc2c1cc1n(c2=O)Cc2cc3cc(O)ccc3nc2-1 (configuration not stated)	0.891 µM (active)	–
COc1ccc2oc(/C=C/N(C)C)c(C(=O)c3ccc(Cl)cc3)c2c1	12.6 µM (active)	–

SMILES	Potency	activity change, negative = inhibition
O=C(Nc1cccc2c1CCCC2)c1cc([N+](=O)[O-])ccc1Cl	6.31 µM (active)	–
CCN(CC)c1ccc(/C=N/NC(=O)CCC(=O)NCc2ccccc2)c(O)c1	3.16 µM (active)	–
NC(=O)CC(NC(=O)Cc1ccc(Br)cc1)c1ccc(NC2CCCC2)c([N+](=O)[O-])c1 (configuration not stated)	3.16 µM (active)	–
CN(C)CCNC(=O)c1cccc2[nH]c(-c3ccncc3)nc12	–	-19.8% [at 11.4 µM]
CC[n+]1ccccc1/C=C1\Sc2ccc(C)cc2N1C	6.31 µM (active)	–
COc1ccc(N2CCN(c3ccnc4cc(Cl)ccc34)CC2)cc1	3.98 µM (active)	–
O=C(N/N=C/c1cc(Br)ccc1O)c1ccncc1	1 µM (active)	–
CCOC(=O)c1c(SCCN2CCCCC2)n(-c2ccccc2)c(=S)n(-c2ccccc2)c1=O	22.4 µM (active)	–
Cc1ccc(OCC(O)Cn2c(=N)n(CCN3CCCCC3)c3ccccc32)cc1 (configuration not stated)	–	-13.4%
CC(=O)N1c2ccc(S(=O)(=O)N3CCC(C(=O)N4CCN(c5ccc(Cl)cc5)CC4)CC3)cc2CC1C (configuration not stated)	7.94 µM (active)	–
CN(C)C(=O)CSc1nc(-c2ccccc2)nc2c1CCCC2	–	-18.6%
C=CS(=O)(=O)c1c2cc(OC)ccc2nc2ccc(OC)cc12	–	-18.3%
COc1cc(C#Cc2c(-c3cncn3C)n(C)c3ccc(-c4cnc(N5CCOCC5)nc4)cc23)cc(OC)c1	–	-19.7% [at 11.4 µM]
O=C(Nc1cccnc1)C1Cc2c(-c3ccc4c(c3)OCO4)ccnc2O1 (configuration not stated)	–	-23.6% [at 11.4 µM]
CN(C)CCCN(C(=O)c1ccc(S(=O)(=O)N2CCCCCC2)cc1)c1nc2ccc(Br)cc2s1	–	-16.1% [at 11.4 µM]
Cc1ccc(C(C)C)c(OCc2ccc(C(=O)N/N=C/c3ccc(O)cc3O)cc2)c1	2.51 µM (active)	–
CCn1c2ccccc2c2cc(/C=N/NC(=O)c3ccc(O)cc3)ccc21	–	-11.8%
CCOC(=O)c1ccc(/C=C2/C=C(c3ccccc3)N(c3ccc(Cl)c(C(=O)O)c3)C2=O)cc1	12.6 µM (active)	–
COc1cc2c3nnc(-c4ccc(F)cc4)c-3cn(Cc3ccccc3F)c2cc1OC	–	65% [at 11.4 µM]
